Shown are actives, neighbours in structure and some others; about 7.4% of the full set was active somewhere.
NPC1 promoter act = NPC1 promoter activation. AID 485313. actives 2.4% (n = 320,000). Huh7 NPC1 promoter luciferase reporter, 24 h. Potency, µM (series often up to 9.22 µM), inactives show at the top dose activation, hits mostly activators; also: % of control where 0% means no effect; nearly all actives have a fitted effect of over 60% in size
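Luminescence from an NPC1 promoter-driven luciferase reporter in stably transfected Huh7 cells was measured after 24 h compound treatment at 37 °C, followed by 10 min ambient incubation with luciferase detection reagent.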
Rab9 promoter act = activators of Rab9 promoter; AID 485297; actives 2.8% (n = 320,000); Huh7 Rab9 promoter-luciferase reporter, luminescence, 24 h; Potency, µM (top dose mostly 9.22 µM), without a hit: at the top dose activation, negative = inhibition, usual class: activators; also: % of control where 0% means no effect; nearly all actives have a fitted effect of over 60% in size
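Using Huh7 cells stably transfected with Rab9 promoter–luciferase, compounds were incubated 24 h at 37 °C, 5% CO2; luciferase luminescence was read 10 min after reagent addition.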
SMN2 splice enh = SMN2 splice variant enhancement; HEK293 SMN2-luciferase splicing reporter, luminescence, 30-36 h; Potency, µM (series often up to 46.1 µM), without a hit: at the highest dose activity change, positive = activation, actives largely listed as activators; actives 2.8% (n = 210,000); AID 1458; also: % of control where 0% means no effect; nearly all actives have a fitted effect of over 55% in size
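qHTS luciferase splicing reporter: luminescence rises when SMN2 exon 7 is included in transfected HEK293 cells. Compound exposure lasted 30-36 h at 37C, with 4.5 mM final sodium butyrate as control, followed by a ONE-Glo read.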
Luc counter = counter-screen: inhibitors of Kinase-Glo firefly luciferase; AID 1379; actives 0.28% (n = 200,000); Potency, µM (top dose mostly 38.3 µM), for inactives: top-dose activity change, negative = inhibition, most hits filed as inhibitors; Kinase-Glo luciferase, ATP luminescence, 8 min; also: % is scaled to controls: 0 for no effect and ±100 for the full control effect; nearly all actives have a fitted effect of over 60% in size
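Inhibition of Kinase-Glo luciferase light generation was assessed at 10 uM ATP in pH 7.2 imidazole buffer, with luminescence measured after eight minutes at ambient temperature.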
FLuc modulator = counter-screen for miR-21 project: firefly luciferase inhibitors or activators; P08659; purified FLuc, Km substrates, luminescence inhibition; Potency, µM (top dose mostly 57.5 µM), without a hit: at the top dose activity change, negative = inhibition, actives largely listed as inhibitors; actives 6.9% (n = 360,000); AID 588342;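 also: plate controls were vehicle for no effect and reference inhibitor for full effect; nearly all actives have a fitted effect of over 55% in size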
Target sequence (P08659 whole entry, looked up): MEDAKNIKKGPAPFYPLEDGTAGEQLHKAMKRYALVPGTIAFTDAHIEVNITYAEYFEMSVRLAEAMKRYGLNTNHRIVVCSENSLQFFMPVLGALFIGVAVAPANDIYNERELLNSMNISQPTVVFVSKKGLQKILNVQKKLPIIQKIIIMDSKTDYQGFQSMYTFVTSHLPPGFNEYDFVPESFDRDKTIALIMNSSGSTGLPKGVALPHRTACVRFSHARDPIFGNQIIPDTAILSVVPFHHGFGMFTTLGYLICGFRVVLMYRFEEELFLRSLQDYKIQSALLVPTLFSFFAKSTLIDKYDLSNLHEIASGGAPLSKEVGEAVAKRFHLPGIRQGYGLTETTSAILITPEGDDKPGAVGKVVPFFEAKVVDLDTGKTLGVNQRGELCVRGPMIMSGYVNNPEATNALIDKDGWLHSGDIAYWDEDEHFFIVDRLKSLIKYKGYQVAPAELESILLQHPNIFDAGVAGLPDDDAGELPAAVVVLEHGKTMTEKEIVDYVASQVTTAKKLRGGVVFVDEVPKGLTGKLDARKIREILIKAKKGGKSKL
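Biochemical qHTS of compounds, final roughly 60 µM downward over six points, against 10 nM purified firefly luciferase using Km concentrations of substrates (10 uM D-luciferin, 10 uM ATP) in Tris acetate pH 7.5 buffer; luminescence output.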
ELG1 genotoxic = induces genotoxicity in HEK293T cells with luciferase-tagged ELG1 | HEK293T ELG1-luciferase reporter, luminescence, 16 h | actives 1.3% (n = 330,000) | Potency, µM (highest dose often 46 µM), for the others: at the top dose activity change, positive = activation, usual class: activators; also: % of control where 0% means no effect; nearly all actives have a fitted effect of over 60% in size
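16 hr compound incubation (37 °C, 5% CO2) of HEK293T cells carrying luciferase-tagged ELG1; luciferase then measured by ONE-Glo luminescence after 30 min at RT.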
The depositor's hits bear a star; [ ] = dose if it differs, or a comment. Calls follow the shape of the dose curve; as a rule, active = well fitted curve in the direction sought with a large enough effect; inconclusive = small, poorly fitted or top-dose-only effect, or another doubt; inactive = no such curve, though single readings can be large; an effect the other way counts as inactive or inconclusive. Potency is read from the fitted curve at half-maximal effect.

What do the screens show for `O=C(CCC(=O)OCC(=O)c1ccc(Cl)cc1)NC1CCCCC1`?
NPC1 promoter act: -0.6%; Rab9 promoter act: 2.4%; SMN2 splice enh: -2.0%; Luc counter: -5.5%; FLuc modulator: -15.7%; ELG1 genotoxic: -0.6%

How did C#CCn1c(=NC(=O)c2ccc3c(c2)OCCO3)sc2cc(OC)c(OC)cc21 do in these assays?
FLuc modulator: -1.2%

What do the screens show for `O=C(Nc1nc(-c2cccnc2)cs1)c1ccc([N+](=O)[O-])cc1`?
NPC1 promoter act: 0.8%; Rab9 promoter act: -0.8%; FLuc modulator: -16.4%; ELG1 genotoxic: -3.3%

What do the screens show for `O=C(NCc1cccc(Cl)c1)c1cc2ccc3cccnc3c2[nH]1`?
FLuc modulator: -5.6%

How did O=C(O)c1ccc2c(c1)C(=O)N([C@@H](C(=O)O)C(c1ccccc1)c1ccccc1)C2=O do in these assays?
NPC1 promoter act: -1.9%; Rab9 promoter act: 5.7%; FLuc modulator: 9.9%

Results for CCOC(=O)Cc1csc(NC(=O)c2ccc(C)o2)n1 ?
NPC1 promoter act: 2.7%; Rab9 promoter act: 10.7%; SMN2 splice enh: -6.5%; Luc counter: -12.5%; FLuc modulator: -13.1%; ELG1 genotoxic: inconclusive

Results for COc1ccc2oc(=O)c(/C(N)=N/NC(=O)c3ccncc3)cc2c1 ?
NPC1 promoter act: 0.5%; Rab9 promoter act: 1.6%; FLuc modulator: 0.9%; ELG1 genotoxic: -0.3%

Results for Cc1c([N+](=O)[O-])cc(S(=O)(=O)Nc2ccc(-c3ccc(N4CCCC4)nn3)cc2)cc1[N+](=O)[O-] ?
NPC1 promoter act: -1.6%; Rab9 promoter act: 9.4%; FLuc modulator: 19µM*; ELG1 genotoxic: 3.4%

How did CN(CC(=O)Nc1cccc(F)c1)CC(=O)Nc1cccc(S(N)(=O)=O)c1 do in these assays?
NPC1 promoter act: -5.2%; Rab9 promoter act: 2.4%; FLuc modulator: -0.6%; ELG1 genotoxic: -1.0%

How did COc1cccc(CNS(=O)(=O)c2cc3c(cc2Cl)NC(=O)CO3)c1 do in these assays?
NPC1 promoter act: 2.3%; Rab9 promoter act: 3.4%; FLuc modulator: -1.6%; ELG1 genotoxic: -1.1%

How did COc1ccc(NC(=O)NC(=O)c2ccccc2)cc1 do in these assays?
NPC1 promoter act: 1µM*; Rab9 promoter act: 0.708µM*; FLuc modulator: inconclusive; ELG1 genotoxic: inconclusive

How did Clc1ccccc1Cn1c(/C=C/c2ccco2)nc2ccccc21 do in these assays?
NPC1 promoter act: -2.4%; Rab9 promoter act: 2.4%; SMN2 splice enh: -0.2%; Luc counter: -5.7%; FLuc modulator: 10.7µM*; ELG1 genotoxic: -1.2%

How did COc1cccc(/C=C2/C(=O)NN(c3ccc(Br)cc3)C2=O)c1O do in these assays?
NPC1 promoter act: -3.4%; Rab9 promoter act: -2.2%; FLuc modulator: 1.9µM*; ELG1 genotoxic: 2.3%

What do the screens show for `CC(C)(O)[C@@H]1CC[C@@](C)(C2CC[C@]3(C)C2[C@H](O)CC2[C@@]4(C)CC[C@H](O)C(C)(C)C4[C@@H](O[C@H]4O[C@@H](CO)[C@H](O)[C@@H](O)[C@@H]4O[C@@H]4O[C@H](CO)[C@@H](O)[C@H](O)[C@H]4O)C[C@]23C)O1` (stereo in doubt)?
ELG1 genotoxic: 2.3%

What do the screens show for `O=[N+]([O-])c1ccccc1OCCCOc1cccc2cccnc12`?
NPC1 promoter act: inconclusive; Rab9 promoter act: inconclusive; FLuc modulator: 6.75µM*; ELG1 genotoxic: inconclusive

How did COc1ccc(CN(C)C(=O)Cn2ccc(N)nc2=O)cc1OC do in these assays?
NPC1 promoter act: 0.1%; Rab9 promoter act: -3.3%; FLuc modulator: -1.6%; ELG1 genotoxic: 1.2%

Results for O=C(NCCCc1nc2ccccc2n1Cc1ccccc1Cl)c1ccco1 ?
SMN2 splice enh: -10.7%; FLuc modulator: -6.2%

How did CCOCCCNC(=O)c1ccc(OC)cc1 do in these assays?
NPC1 promoter act: 13.8%; Rab9 promoter act: 28.7%; SMN2 splice enh: 28.2µM*; Luc counter: 0.3%; FLuc modulator: 2.8%[2.3 µM]; ELG1 genotoxic: inconclusive

How did O=[N+]([O-])c1ccc(N=Nc2c(Cl)cc(O)cc2Cl)cc1 do in these assays?
NPC1 promoter act: -38.9%; Rab9 promoter act: -46.5%; FLuc modulator: 2.69µM*; ELG1 genotoxic: 7.7%

How did COC(=O)C(Cc1ccc(O)cc1)NC(=O)c1ccccc1 (stereo not drawn) do in these assays?
NPC1 promoter act: -5.2%; Rab9 promoter act: -3.4%; SMN2 splice enh: 29.4%; Luc counter: -16.0%; FLuc modulator: 19µM*; ELG1 genotoxic: -0.2%

What do the screens show for `O=C(Nc1ccc(Br)cn1)c1ccc(Br)s1`?
NPC1 promoter act: inconclusive; Rab9 promoter act: 0.794µM*; FLuc modulator: 4.26µM*; ELG1 genotoxic: inconclusive

What do the screens show for `COc1cc(C2C(C#N)=C(N)N(N(C)C)C3=C2C(=O)CCC3)ccc1O` (stereo not drawn)?
NPC1 promoter act: -0.1%; Rab9 promoter act: -2.7%; FLuc modulator: -3.3%; ELG1 genotoxic: -0.6%

How did O=C(Nc1cccc(S(=O)(=O)N2CCCCC2)c1)c1cc2ccccc2o1 do in these assays?
NPC1 promoter act: 0.4%; Rab9 promoter act: 13.3%; FLuc modulator: 8.49µM*; ELG1 genotoxic: -9.3%

Results for Cc1ccc(NC(=O)c2cc3ccccc3o2)nc1 ?
NPC1 promoter act: 3.98µM*; Rab9 promoter act: 3.16µM*; FLuc modulator: 1.9µM*; ELG1 genotoxic: 0.731µM*

What do the screens show for `Fc1ccc2nc(Nc3ccccc3)sc2c1`?
NPC1 promoter act: 2.82µM*; Rab9 promoter act: 2.24µM*; SMN2 splice enh: 15.8µM*; Luc counter: -4.1%; FLuc modulator: 7.57µM*; ELG1 genotoxic: inconclusive

How did COC(=O)c1ccc2c(c1)sc(=NC(=O)c1ccc(S(=O)(=O)N3CCCCC3)cc1)n2C do in these assays?
FLuc modulator: -1.4%

What do the screens show for `COc1ccc(-c2noc(CCc3ccccc3)n2)cc1`?
NPC1 promoter act: inconclusive; Rab9 promoter act: inconclusive; SMN2 splice enh: 22.7%; Luc counter: 0.8%; FLuc modulator: 15.1µM*; ELG1 genotoxic: inconclusive

How did CCOc1ccc(Oc2ccc(C(F)(F)F)cc2N)cc1 do in these assays?
NPC1 promoter act: 10.9%; Rab9 promoter act: 7.9%; SMN2 splice enh: 6.1%[1.84 µM]; Luc counter: -2.8%; FLuc modulator: inconclusive; ELG1 genotoxic: 13.0%

How did COC(=O)c1ccccc1NC(=O)Nc1ncccc1C do in these assays?
NPC1 promoter act: -2.6%; Rab9 promoter act: -7.4%; SMN2 splice enh: 2.5%; Luc counter: 3.1%; FLuc modulator: -0.7%; ELG1 genotoxic: 0.4%

Compound activity as filed in PubChem BioAssay.
